Source: PubChem BioAssay (EPA / NIEHS)
Where “and” joins values, the source holds several entries; their conditions need not be identical. Equal values may be shown once. A structure can be active in one record and inactive in another. Calls of active or inactive are those of the source. How the source made its calls, unless noted: active means hit-call score of the fitted dose curve at least 0.9, where 1 is the maximum; inconclusive means response in the unintended direction; inactive means score below 0.9.

biological target: Estrogen receptor (Homo sapiens) (UniProt P03372); assay: OT_ERa_GFPERaERE_0480: Odyssey Thera (OT) 8-hour HeLa Transcription Induction Assay for Estrogen Receptor (AID 2283381; active means hit-call score of the fitted dose curve at least 0.9, where 1 is the maximum; inactive means score below 0.9)
Summary of the method: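 Human cervical HeLa cells were treated for 8 hours, after which ERE-driven GFP induction was measured by fluorescence microscopy; increases over DMSO baseline defined activity.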

Sequence of Estrogen receptor (Homo sapiens) (P03372 whole entry, looked up): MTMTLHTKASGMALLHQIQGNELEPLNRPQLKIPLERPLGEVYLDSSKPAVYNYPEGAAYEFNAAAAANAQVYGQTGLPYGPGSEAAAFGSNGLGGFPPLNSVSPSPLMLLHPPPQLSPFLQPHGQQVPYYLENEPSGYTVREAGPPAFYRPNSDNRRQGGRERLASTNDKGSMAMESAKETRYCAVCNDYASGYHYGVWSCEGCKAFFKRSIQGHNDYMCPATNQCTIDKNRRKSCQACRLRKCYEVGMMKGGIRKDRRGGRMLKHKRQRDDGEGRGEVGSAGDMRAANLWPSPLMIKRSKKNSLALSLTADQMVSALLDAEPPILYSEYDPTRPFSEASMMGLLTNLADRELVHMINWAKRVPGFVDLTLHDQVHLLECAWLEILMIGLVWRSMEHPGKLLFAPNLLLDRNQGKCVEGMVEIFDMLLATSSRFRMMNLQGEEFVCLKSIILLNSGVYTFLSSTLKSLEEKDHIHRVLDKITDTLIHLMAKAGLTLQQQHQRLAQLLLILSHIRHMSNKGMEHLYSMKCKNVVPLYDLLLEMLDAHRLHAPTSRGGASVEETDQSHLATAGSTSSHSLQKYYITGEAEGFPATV

**Q.** With Cc1cc2c3c(c1)C(c1ccccc1)=N[C@@H](NC(=O)c1ccncc1)C(=O)N3CC2 as the compound, how does the outcome read?
**A.** inactive

**Q.** With Oc1c(Cl)c(Cl)c(Cl)c(Cl)c1Cl as the compound, how does the outcome read?
**A.** inactive

**Q.** Which outcome does the source give for OCC(O)CO here?
**A.** inactive

**Q.** Which outcome does the source give for ClC1=C(Cl)[C@]2(Cl)[C@@H]3[C@@H]4C[C@@H]([C@H]5O[C@@H]45)[C@@H]3[C@@]1(Cl)C2(Cl)Cl here?
**A.** inactive

**Q.** For CCC(=O)O[C@H]1CC[C@H]2[C@@H]3CCC4=CC(=O)CC[C@]4(C)[C@H]3CC[C@]12C, which AC50 is on record?
**A.** 12.3 µM (active)

**Q.** What about the outcome of the same compound?
**A.** inactive

**Q.** C[C@]12CCC(=O)C=C1CC[C@@H]1[C@@H]2CC[C@]2(C)C(=O)CC[C@@H]12 was tested. Which outcome did it give?
**A.** inactive

**Q.** c1ccc(-c2ccccc2)cc1 was tested. Which outcome did it give?
**A.** inactive

**Q.** How did the outcome turn out when O=C(O)C(F)(F)C(F)(F)C(F)(F)C(F)(F)C(F)(F)C(F)(F)C(F)(F)C(F)(F)C(F)(F)F was run?
**A.** inactive

**Q.** With COc1ccc(O)c(C(C)(C)C)c1 as the compound, how does the outcome read?
**A.** inactive

**Q.** For C[C@]12CCC(=O)C=C1CC[C@@H]1[C@@H]2CC[C@@]2(C)[C@H]1CC[C@]2(C)O, which outcome is on record?
**A.** inactive

**Q.** Which outcome does the source give for CCOC(=O)C(O)(c1ccc(Cl)cc1)c1ccc(Cl)cc1 here?
**A.** inactive

**Q.** How did the outcome turn out when Nc1ccc(-c2ccc(N)cc2)cc1 was run?
**A.** inactive

**Q.** Cc1cc(-c2ccc(N)c(C)c2)ccc1N was tested. Which AC50 did it give?
**A.** 37.2 µM (active)

**Q.** And the outcome?
**A.** inactive

**Q.** COS(=O)(=O)OC was tested. Which outcome did it give?
**A.** inactive

**Q.** For Cc1ccc(O)c(C)c1, which outcome is on record?
**A.** inactive

**Q.** For ClC(Cl)=C(c1ccc(Cl)cc1)c1ccc(Cl)cc1, which outcome is on record?
**A.** inactive

**Q.** For CC(C)(c1ccccc1)c1ccc(O)cc1, which AC50 is on record?
**A.** 770 nM (active) and 897 nM (active) and 861 nM (active)

**Q.** How did the outcome turn out when Oc1ccc(Cl)cc1Cl was run?
**A.** inactive

**Q.** For O=NN(c1ccccc1)c1ccccc1, which outcome is on record?
**A.** inactive

**Q.** How did the outcome turn out when O=C(N[C@H]1CN2CCC1CC2)c1cc2ccoc2cn1 was run?
**A.** inactive

**Q.** How did the outcome turn out when O=C(O)C(F)(F)C(F)(F)C(F)(F)C(F)(F)C(F)(F)C(F)(F)C(F)(F)C(F)(F)F was run?
**A.** inactive

**Q.** Which outcome does the source give for CC#Cc1cc(C)nc(Nc2ccccc2)n1 here?
**A.** inactive

**Q.** CC1=C2C[C@H]3[C@@H](CC=C4C[C@@H](O)CC[C@@]43C)[C@@H]2CC[C@]12O[C@@H]1C[C@H](C)CN[C@H]1[C@H]2C was tested. Which outcome did it give?
**A.** inactive

**Q.** How did the outcome turn out when CC(C)C(=O)OCC(C)(C)C(OC(=O)C(C)C)C(C)C (centres undefined) was run?
**A.** inactive

**Q.** Which outcome does the source give for CC(C)(O)C(=O)Nc1ccc([N+](=O)[O-])c(C(F)(F)F)c1 here?
**A.** inactive

**Q.** Which AC50 does the source give for CCCCCCCCCC[N+](C)(C)CCCCCCCCCC here?
**A.** 17.1 µM (active)

**Q.** How did the outcome turn out when Nn1cnnc1 was run?
**A.** inactive

**Q.** How did the outcome turn out when CCCN(CCC)N=O was run?
**A.** inactive

**Q.** CCCCCCOC(=O)c1ccccc1C(=O)OCCCCCC was tested. Which outcome did it give?
**A.** inactive

biological target: Estrogen receptor (Homo sapiens) (UniProt P03372); assay: OT_ERa_GFPERaERE_0120: Odyssey Thera (OT) 2-hour HeLa Transcription Induction Assay for Estrogen Receptor (AID 2283382)
Summary of the method: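 Cells (human cervical HeLa) receive compound, incubate 2 hours, then are imaged for fluorescent reporter induction. Images are quantified by high content analysis, and activity is fitted as gain of signal against DMSO.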

**Q.** Which outcome does the source give for Cc1cc2c3c(c1)C(c1ccccc1)=N[C@@H](NC(=O)c1ccncc1)C(=O)N3CC2 here?
**A.** inactive

**Q.** With Oc1c(Cl)c(Cl)c(Cl)c(Cl)c1Cl as the compound, how does the outcome read?
**A.** inactive

**Q.** Which outcome does the source give for OCC(O)CO here?
**A.** inactive

**Q.** With ClC1=C(Cl)[C@]2(Cl)[C@@H]3[C@@H]4C[C@@H]([C@H]5O[C@@H]45)[C@@H]3[C@@]1(Cl)C2(Cl)Cl as the compound, how does the outcome read?
**A.** inactive

**Q.** Which outcome does the source give for CCC(=O)O[C@H]1CC[C@H]2[C@@H]3CCC4=CC(=O)CC[C@]4(C)[C@H]3CC[C@]12C here?
**A.** inactive

**Q.** C[C@]12CCC(=O)C=C1CC[C@@H]1[C@@H]2CC[C@]2(C)C(=O)CC[C@@H]12 was tested. Which outcome did it give?
**A.** inactive

**Q.** How did the outcome turn out when c1ccc(-c2ccccc2)cc1 was run?
**A.** inactive

**Q.** How did the outcome turn out when O=C(O)C(F)(F)C(F)(F)C(F)(F)C(F)(F)C(F)(F)C(F)(F)C(F)(F)C(F)(F)C(F)(F)F was run?
**A.** inactive

**Q.** How did the outcome turn out when COc1ccc(O)c(C(C)(C)C)c1 was run?
**A.** inactive

**Q.** How did the outcome turn out when C[C@]12CCC(=O)C=C1CC[C@@H]1[C@@H]2CC[C@@]2(C)[C@H]1CC[C@]2(C)O was run?
**A.** inactive

**Q.** How did the outcome turn out when CCOC(=O)C(O)(c1ccc(Cl)cc1)c1ccc(Cl)cc1 was run?
**A.** inactive

**Q.** Cc1cc(O)ccc1Cl was tested. Which outcome did it give?
**A.** inactive

**Q.** Nc1ccc(-c2ccc(N)cc2)cc1 was tested. Which outcome did it give?
**A.** inactive

**Q.** How did the AC50 turn out when Cc1cc(-c2ccc(N)c(C)c2)ccc1N was run?
**A.** 50 µM (active)

**Q.** What about the outcome of the same compound?
**A.** inactive

**Q.** For COS(=O)(=O)OC, which outcome is on record?
**A.** inactive

**Q.** With Cc1ccc(O)c(C)c1 as the compound, how does the outcome read?
**A.** inactive

**Q.** With ClC(Cl)=C(c1ccc(Cl)cc1)c1ccc(Cl)cc1 as the compound, how does the AC50 read?
**A.** 11.8 µM (active)

**Q.** And the outcome?
**A.** inactive

**Q.** CC(C)(c1ccccc1)c1ccc(O)cc1 was tested. Which AC50 did it give?
**A.** 633 nM (active) and 791 nM (active) and 967 nM (active)

**Q.** With Oc1ccc(Cl)cc1Cl as the compound, how does the outcome read?
**A.** inactive

**Q.** Which outcome does the source give for O=NN(c1ccccc1)c1ccccc1 here?
**A.** inactive

**Q.** O=C(N[C@H]1CN2CCC1CC2)c1cc2ccoc2cn1 was tested. Which outcome did it give?
**A.** inactive

**Q.** O=C(O)C(F)(F)C(F)(F)C(F)(F)C(F)(F)C(F)(F)C(F)(F)C(F)(F)C(F)(F)F was tested. Which outcome did it give?
**A.** inactive

**Q.** How did the outcome turn out when CC#Cc1cc(C)nc(Nc2ccccc2)n1 was run?
**A.** inactive

**Q.** For CCC(C)(c1ccc(O)cc1)c1ccc(O)cc1, which AC50 is on record?
**A.** 213 nM (active) [middle of 5 runs]

**Q.** With CC1=C2C[C@H]3[C@@H](CC=C4C[C@@H](O)CC[C@@]43C)[C@@H]2CC[C@]12O[C@@H]1C[C@H](C)CN[C@H]1[C@H]2C as the compound, how does the outcome read?
**A.** inactive

**Q.** CC(C)C(=O)OCC(C)(C)C(OC(=O)C(C)C)C(C)C (centres undefined) was tested. Which outcome did it give?
**A.** inactive

**Q.** CC(C)(O)C(=O)Nc1ccc([N+](=O)[O-])c(C(F)(F)F)c1 was tested. Which outcome did it give?
**A.** inactive

**Q.** For CCCCCCCCCC[N+](C)(C)CCCCCCCCCC, which AC50 is on record?
**A.** 16.1 µM (active)

**Q.** Nn1cnnc1 was tested. Which outcome did it give?
**A.** inactive

**Q.** CCCN(CCC)N=O was tested. Which outcome did it give?
**A.** inactive

**Q.** With CCCCCCOC(=O)c1ccccc1C(=O)OCCCCCC as the compound, how does the outcome read?
**A.** inactive
